Bioassay records (PubChem BioAssay)
ST2 inh: blocks human ST2 binding to IL-33; inhibition, % for hits at 17 µM; 78,000 compounds, 2.3% hits; AlphaLISA ST2-Fc/biotin-IL-33 interaction, 1 h; in the data active = inhibition above about 30%
Target sequence (Q01638 whole entry, looked up): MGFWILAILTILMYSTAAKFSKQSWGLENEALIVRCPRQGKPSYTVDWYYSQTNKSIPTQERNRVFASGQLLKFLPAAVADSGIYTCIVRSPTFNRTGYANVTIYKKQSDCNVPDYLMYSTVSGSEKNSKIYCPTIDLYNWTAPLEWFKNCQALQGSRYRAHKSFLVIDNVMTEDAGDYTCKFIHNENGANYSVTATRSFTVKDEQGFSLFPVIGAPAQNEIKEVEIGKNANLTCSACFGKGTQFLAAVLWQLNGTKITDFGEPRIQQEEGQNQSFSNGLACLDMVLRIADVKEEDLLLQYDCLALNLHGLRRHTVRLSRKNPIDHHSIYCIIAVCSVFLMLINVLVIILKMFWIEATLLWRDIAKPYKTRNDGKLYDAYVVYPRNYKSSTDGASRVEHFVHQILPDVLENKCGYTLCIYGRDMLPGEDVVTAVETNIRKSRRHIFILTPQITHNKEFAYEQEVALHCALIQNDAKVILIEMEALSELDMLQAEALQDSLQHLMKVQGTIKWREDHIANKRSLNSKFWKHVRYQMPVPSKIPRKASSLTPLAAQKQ
A number is an active result; - = inactive. The full list was thinned out, with hits kept by preference.

SMILES	ST2 inh
CCOC(=O)c1c(C)oc2cc(Br)c(OC(C)C(=O)OC)cc12 (stereo not drawn)	-
COc1ccc(CC2SC(=Nc3ccccc3)NC2=O)cc1 (stereo not drawn)	31%
COc1cc(/C=C2/SC(=Nc3ccccc3Cl)NC2=O)cc(OC)c1	-
O=C(Nc1cccc(-c2nc3ncccc3o2)c1)c1ccc(OCc2ccccc2)cc1	33%
COc1cc([N+](=O)[O-])ccc1-c1ccc(/C=C2\C(=O)N(c3cccc(Cl)c3)N=C2C)o1	-
COc1ccc(-c2nc(-c3cccc([N+](=O)[O-])c3)no2)cc1	-
O=C(Nc1ccc(Br)cc1)c1ccc(Cl)cc1Cl	-
Cc1nc2ccccc2nc1SCc1cc2c(cc1Cl)OCO2	-
CC1CCCC(NC(=O)C2CCC(CNS(=O)(=O)c3cccc4nsnc34)CC2)C1C (stereo not drawn)	-
O=C(Nc1ccc2nc(-c3ccco3)c(-c3ccco3)nc2c1)N1CCOCC1	36%
CCCCn1ncc(C)c1NC(=O)[C@H]1CCCO1	-
Cn1c(CCCNC(=O)C(C)(C)C)nc2ccccc21	-
Cc1ccc(-c2nnc(-c3ccc(Cl)cc3)o2)cc1	-
O=C(c1n[nH]c2c1CCC2)N1CCc2c([nH]c3ccccc23)C1c1ccccc1F (stereo not drawn)	-
COc1ccccc1N1CCN([C@@H]2[C@H](O)[C@H](CO)O[C@@H]2CNC(=O)c2cccc(F)c2)CC1	-
O=C(Cc1ccccc1)Nc1cccc(C(=O)O)c1	-
COc1ccc(Br)cc1C(=O)Nc1ccc(C)cc1[N+](=O)[O-]	-
O=C(/C=C1\Sc2ccccc2NC1=O)NCc1ccc2c(c1)OCO2	-
Cc1ccc(NC(=O)N2CCC(O)(C(=O)O)CC2)cc1	-
COc1ccc(OC)c(/C=C2/SC(=Nc3ccc(C)cc3)NC2=O)c1	-
COc1ccc(OCC(=O)Nc2ccc(C)c(OCc3cc(=O)n4ccc(C)cc4n3)c2)cc1	-
Cc1ccccc1-c1nnc(NC(=O)NC(C)c2nc3ccccc3[nH]2)s1 (stereo not drawn)	-
COc1ccc(NC(=O)CN2CCN(Cc3ccc4c(c3)OCO4)CC2)cc1	-
O=C(O)C[C@@H]1CCN(C(=O)Nc2ccccc2)C[C@@H]1CCN1CCN(c2ccc(F)cc2)CC1	69.0%
COc1cccc(NC(=O)/C(C#N)=C\c2cn(Cc3ccccc3)c3ccccc23)c1	35%
SMILES	ST2 inh
CC(=O)c1ccc(N2CN=c3s/c(=C\c4ccc(I)o4)c(=O)n3C2)cc1	-
O=C(NC[C@H]1O[C@@H](CO)[C@@H](O)[C@H]1N1CCN(c2cccc(C(F)(F)F)c2)CC1)Nc1cccc(Cl)c1	-
COc1cccc(/C=C2/C(=O)NN(c3ccc(C)c(Cl)c3)C2=O)c1	-
Clc1ccc(OCCCNCc2ccco2)cc1	-
COc1ccc(NC(=O)Nc2ccc(I)cc2)cc1	-
O=C(Nc1cccc(O)c1)c1ccc(Br)c(S(=O)(=O)N2CCCCCC2)c1	-
O=C1c2ccccc2-c2n[nH]c3cccc1c23	-
CC(=O)Nc1cccc(-c2nc(N(C)C)nc(C)c2C)c1	-
CCCc1cc(CN(C)C[C@@H]2CCCN3CCCC[C@H]23)[nH]n1	-
O=C(Nc1ccccc1)N1C[C@@H]2C[C@H](C1)c1ccc(-c3ccc(OC(F)(F)F)cc3)c(=O)n1C2	33%
O=C(CN1C(=O)CC(c2ccccc2)Sc2ccccc21)N1CCCC1 (stereo not drawn)	-
CCCCOC(=O)C1=C(C)Nc2nnnn2C1c1ccc(C)cc1 (stereo not drawn)	-
CCOc1ccc(CN2CCN(Cc3ccc4c(c3)OCO4)CC2)cc1	-
Cc1nc2sc(C(c3ccccc3)N3CC(C)CC(C)C3)c(O)n2n1 (stereo not drawn)	-
Cc1ccc(-c2noc(CCC(=O)Nc3ccc4c(c3)OCO4)n2)cc1	-
Cc1ccc(S(=O)(=O)N2CCN(c3nc(C)cc(N4CCCC4)n3)CC2)cc1	-
COCC(=O)Nc1ccc(-c2noc([C@@H]3CCCN3Cc3ccccc3F)n2)cn1	-
CN1C(=O)N(Cc2ccccc2)C2(CCN(Cc3ccc(N(C)c4ccccc4)cc3)CC2)C1=O	-
COc1ccc(-c2noc([C@@H]3C[C@H](NC(=O)CCC(=O)O)CN3C)n2)cc1	30.0%
NC(=O)c1cc(Cl)ccc1NC(=O)c1ccc([N+](=O)[O-])cc1	-
N#Cc1cc(C#N)c(SCc2ccc([N+](=O)[O-])cc2)nc1N	-
Cc1c(C(=O)NCCCN2CCOCC2)sc2ncn(C)c(=O)c12	-
Cc1ccc(NC(=O)C2CCCN2C(=O)c2ccc(-c3noc(C)n3)cc2)c(C)c1 (stereo not drawn)	-
COc1ccccc1N1CCN(Cc2cc([N+](=O)[O-])c(O)c3ncccc23)CC1	34.0%
CC(C)c1ccc(NC(=O)c2ccc3c(c2)NC(=O)C2CCCCN32)cc1 (stereo not drawn)	99%
SMILES	ST2 inh
CC(C)c1cc(NCc2cccnc2N2CCCC(O)C2)nc(C(F)(F)F)n1 (stereo not drawn)	-
OCC1(CCc2ccccc2)CCCN(Cc2cccn2-c2cccnc2)C1 (stereo not drawn)	-
CC(C)c1ccc(N(C(=O)c2ccc(Cl)cc2)C2C=CS(=O)(=O)C2)cc1 (stereo not drawn)	-
Cc1cc([N+](=O)[O-])c(N2CCOCC2)cc1N	-
COCCN(CC1CCN(Cc2ccccc2F)CC1)C(=O)c1ccnc2ccc(C)cc12	-
COc1cccc2c1OC1(C)CC2NC(=O)N1c1cccc(SC)c1 (stereo not drawn)	-
COc1cccc2c1OCC(C(=O)NCc1cnc(C)cn1)C2 (stereo not drawn)	-
COc1cccc(OCCOc2ccc(/C=C3\C(=O)NN(c4ccccc4)C3=O)cc2)c1	-
Cc1ccc(C2CC(c3ccc(F)cc3)=NN2c2ccccc2)o1 (stereo not drawn)	40%
COc1ncc(CN2CCCC(c3n[nH]c(=O)n3-c3ccccc3)C2)cn1 (stereo not drawn)	-
Cc1ccc(S(=O)(=O)N2CCc3ccccc32)cc1[N+](=O)[O-]	36%
O=C1/C(=C/c2ccccc2)CC/C1=C\c1ccccc1	33.0%
CN(Cc1ccccc1)C(=O)CNS(=O)(=O)c1cccs1	-
Cc1cc2c(cc1[N+](=O)[O-])-c1ncccc1C2=Nc1ccccc1	32%
CCc1ccc(S(=O)(=O)N=C2C=C(Nc3ccccc3)C(=O)c3ccccc32)cc1	79.0%
Cc1ccc(S(=O)(=O)N2CCSC2c2ccc(Br)cc2)cc1 (stereo not drawn)	70%
Cc1ccccc1NC(=O)CCC(=O)Nc1ccccc1C	-
CC1=NN(c2ccc(Cl)c(C(=O)O)c2)C(=O)/C1=C\c1ccc(Br)cc1	-
Cc1ccc(C(=O)c2ccccc2C(=O)O)c(C)c1	-
Cc1ccc([N+](=O)[O-])cc1S(=O)(=O)Nc1cccc(C(=O)O)c1	-
COc1ccc2nc(Cl)c(Cl)nc2c1	-
Oc1cccc(C=Nc2ccc(Cl)c(Cl)c2)c1O	-
CC1CC(=O)Nc2cc([N+](=O)[O-])ccc2N1 (stereo not drawn)	-
O=C(COc1ccc(Cl)cc1Cl)Nc1cccc(Cl)c1Cl	-
Cc1c(N=Cc2cc([N+](=O)[O-])ccc2O)c(=O)n(-c2ccccc2)n1C	-
